# Out of some 16,000 compounds screened, about 5,100 (32%) were called active. Roughly 25% stayed inconclusive and do not appear here. Calls come from the whole dose curve; as a rule, active = well fitted curve in the direction sought with a large enough effect; inconclusive = small, poorly fitted or top-dose-only effect, or effect the other way; inactive = no such curve, though single readings can be large or run the other way. This is one part of the list.
# Target: Cytochrome P450 3A4 (Homo sapiens) (UniProt P08684)
# Assay: Cytochrome panel assay with activity outcomes
# Details: recombinant CYP, pro-luciferin dealkylation, luminescence, p450-cyp3a4; series mostly up to 57.1 µM; activity, negative = inhibition: at the top concentration
# % is set by controls: 0 for no effect and ±100 for the full control effect.
# Cytochrome P450 3A4 (Homo sapiens), sequence (P08684 whole entry, looked up): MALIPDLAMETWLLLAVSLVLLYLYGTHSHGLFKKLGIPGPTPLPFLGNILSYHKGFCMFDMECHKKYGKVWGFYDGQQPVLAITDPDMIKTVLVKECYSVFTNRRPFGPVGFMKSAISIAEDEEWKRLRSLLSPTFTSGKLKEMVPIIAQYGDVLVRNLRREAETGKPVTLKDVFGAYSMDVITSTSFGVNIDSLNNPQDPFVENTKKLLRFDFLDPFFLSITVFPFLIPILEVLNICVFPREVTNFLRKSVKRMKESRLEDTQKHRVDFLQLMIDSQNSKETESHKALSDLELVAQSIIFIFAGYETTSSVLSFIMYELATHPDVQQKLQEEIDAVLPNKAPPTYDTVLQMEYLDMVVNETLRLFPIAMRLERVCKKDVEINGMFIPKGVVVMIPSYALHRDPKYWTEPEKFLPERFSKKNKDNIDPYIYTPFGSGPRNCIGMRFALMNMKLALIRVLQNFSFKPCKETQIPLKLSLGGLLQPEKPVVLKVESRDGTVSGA
SMILES,"activity, negative = inhibition",AC50
CC(C)C12CN3CC(C(C)C)(CN(C1)C3c1ccco1)C2=O (stereo not drawn),-2.45% [at 2.29 µM] (inactive),
CCOC(=O)Nc1ccc(C)cc1NC(=O)OCC,4.11% [at 2.29 µM] (inactive),
COc1cccc(-c2cc(C(=O)Nc3cccc(O)c3)no2)c1,,10 µM (active)
OC(COc1ccc(OCC(O)CN2CCCCCC2)cc1)CN1CCCCCC1 (stereo not drawn),3.14% (inactive),
Oc1cc(O)c2c(c1)O[C@@H](c1ccc(O)c(O)c1)[C@H](O[C@@]1(c3cc(O)c(O)c(O)c3)Oc3cc(O)cc(O)c3[C@H](O)[C@@H]1O)C2,-19.7% [at 11.4 µM] (inactive),
CCOC(=O)C1=NOC(CNC(=O)C2=NOC(CNC(=O)c3c(-c4ccccc4Cl)noc3C)C2)C1 (stereo not drawn),,12.6 µM (active)
Cc1c(C(=O)O)nc(/C=C\C(=O)O)[nH]c1=O,-3.36% [at 11.4 µM] (inactive),
CC[C@@]1(O)C(=O)OCc2c1cc1n(c2=O)Cc2cc3c(CN(C)C)c(O)ccc3nc2-1,-2.47% [at 11.4 µM] (inactive),
O=C(NCCc1ccccn1)c1cc(C(=O)C2CCCCC2)c[nH]1,,10 µM (active)
O=C(CCN1C(=O)C2C3C=CC(C3)C2C1=O)NCCN1CCCc2ccccc21 (stereo not drawn),,3.98 µM (active)
O=C(c1ccccc1)c1ccc(OCCn2cnc3ccccc3c2=O)cc1,26.6% [at 2.29 µM] (inactive),
O=C(O)c1ccccc1-c1ccc(/C=c2\sc3nc4cc(Br)cnc4n3c2=O)o1,-12.3% (inactive),
O=[N+]([O-])c1ccccc1N=Nc1c(O)[nH]c2ccc(S(=O)(=O)O)cc12,-6.01% [at 11.4 µM] (inactive),
Cn1c(CN2CCCCC2)nc2cc(NC(=O)c3ccc(Cl)cc3)ccc21,,15.8 µM (active)
CN(C)CCNc1ncnc2c1sc1nc(N3CCOCC3)c3c(c12)CC(C)(C)SC3,-10.7% (inactive),
Cn1cccc1C(=O)N1CCC2(CC1)CN(Cc1cc(C(F)(F)F)cc(C(F)(F)F)c1)C2,9.35% (inactive),
CN(C)CN1CSC(=S)N(CN(C)C)C1,-11.6% [at 11.4 µM] (inactive),
CCOC(=O)Nc1ccc2c(c1)OCO2,,14.1 µM (active)
CN(C)CCCNc1c(C(=O)O)cnc2c1cnn2C,2.18% (inactive),
Cc1c(C(=O)NN2CCOCC2)nn(-c2ccc(Cl)cc2Cl)c1-c1ccc(I)cc1,-26.3% (inactive),
COc1cccc(-c2ccc3ncnc(NCc4cnc(C)cn4)c3c2)c1,,7.94 µM (active)

SMILES,"activity, negative = inhibition",AC50
Cc1ccc(CNCC(O)(c2ccc(F)cc2)c2ccc(F)cc2)cc1,,2.24 µM (active)
CCCCN1C(=O)CN(CCc2ccccc2)C(=O)C1c1ccc(OC)cc1 (stereo not drawn),,7.94 µM (active)
CCCCN=C1N/C(=C\c2ccco2)C(=O)N1c1ccccc1,-25.2% (inactive),
c1ccc(-n2ncc3c2ncn2cnnc32)cc1,-14.2% (inactive),
Cc1cc(C)n(-c2ccc(F)cc2)c(=O)c1C(=O)O,-11% (inactive),
O=c1c(-c2ccccc2)nc2cncnc2n1Cc1ccccc1Cl,-26.7% (inactive),
CC[C@@]1([N+](=O)[O-])C[C@H]2C=C[C@@H]1C2,-4.49% [at 11.4 µM] (inactive),
CC1(C)CC(=O)c2cn3ncnc3nc2C1,-2.27% (inactive),
O=C(Nc1cccc(NC(=O)c2ccc(-c3cccc(Br)c3)o2)c1)c1ccco1,,5.01 µM (active)
CC1(C)CC(=O)C2=C(C1)Oc1nc3ccccc3cc1C2C(C#N)C#N (stereo not drawn),,14.1 µM (active)
COc1ccc(NC(=O)C2(c3ccc(NC(=O)c4ccc(C)cc4)cc3)CCCC2)cc1,-6.94% (inactive),
C#CCSc1nnc(-c2cc3c(C(F)(F)F)nn(C)c3s2)n1C,,7.94 µM (active)
O=c1n(-c2ccccc2)c(=O)n2n1CC[C@H]1/C(=N\OCc3ccccc3)[C@H]3O[C@@H]3[C@@H](O)[C@@H]12,-7.77% [at 11.4 µM] (inactive),
Cc1cc(=O)oc2cc(O)c(CN(C)CC(=O)O)cc12,-2.73% [at 11.4 µM] (inactive),
O=C(O)c1cc(=O)[nH]c(SCc2ccccc2)n1,0.661% [at 11.4 µM] (inactive),
CCC1CC2CC(NC(C)=O)C1C2 (stereo not drawn),0.468% [at 2.29 µM] (inactive),
CCOc1ccc(/C=N/Nc2nc(N3CCCC3)nc(N3CCCC3)n2)cc1OC,,12.6 µM (active)
O=C(c1cnccn1)N1CCC[C@@]2(CCN(Cc3nccs3)C2)C1,,15.8 µM (active)
Cc1ccc(NC(=O)CCC(=O)c2ccc(F)cc2)cc1Cl,,12.6 µM (active)
COc1ccc(-n2c(=O)cnc3cnc(OC)nc32)cc1,-17.2% (inactive),
CC(C)Cn1cnc2c(Sc3c([N+](=O)[O-])ncn3C)nc(N)nc21,-7.97% [at 11.4 µM] (inactive),

SMILES,"activity, negative = inhibition",AC50
Cc1ccc(=O)n(-c2ccccc2)c1,-17.9% (inactive),
COc1ncc2nc(-c3cn(C)c4ccccc34)c(=O)n(CCC#N)c2n1,,6.31 µM (active)
Cc1cc(C)n2nc(SCC(=O)N/N=C/c3ccccc3F)nc2n1,-29.4% (inactive),
CC(C)=CCC/C(C)=C/CO/N=C1/C[C@@H](O)[C@@H](O)[C@@H]2[C@@H]3C(=O)N(Cc4ccc5c(c4)OCO5)C(=O)[C@H]3CC[C@H]12,,1.58 µM (active)
Cc1cccc(CNc2ncnc3ccc(-c4ccoc4)cc23)c1,,3.98 µM (active)
COc1cccc(-c2ccc3ncnc(N(C)Cc4ccco4)c3c2)c1,,12.6 µM (active)
CCC(C)NS(=O)(=O)c1ccc(NC(=O)CCC2CCCCC2)cc1 (stereo not drawn),14.9% [at 2.29 µM] (inactive),
COc1cccc(C2=NOC(C(=O)NCCN3CCOCC3)C2)c1 (stereo not drawn),-24.1% (inactive),
N/N=C1/c2ccccc2N[C@H]1OC(=O)Nc1ccccc1,-29.3% [at 11.4 µM] (inactive),
O=C(O)CSCCc1ccccc1,0.346% [at 11.4 µM] (inactive),
CCOC(=O)C1=C(C)NC(=O)NC1c1ccoc1 (stereo not drawn),15% [at 2.29 µM] (inactive),
CCN(CC)c1ccc(NC(=O)c2cccnc2)c(C)c1,1.22% [at 2.29 µM] (inactive),
COc1ccc(C2N=C(N)N=C(N)N2c2ccccc2OC)cc1OC (stereo not drawn),-8.43% [at 2.29 µM] (inactive),
O=P(O)(O)CCP(=O)(c1ccccc1)c1ccccc1,14.1% (inactive),
COCCn1c(=O)c(CCc2ccccc2)nc2cnc(N(C)C)nc21,,15.8 µM (active)
Cc1ccc(S(=O)(=O)c2nc(S(=O)(=O)c3ccc(C)cc3)c(NCc3ccco3)s2)cc1,,3.55 µM (active)
CCn1nc(C)c(NC(=O)/C=C/c2cnn(C)c2C)c1C,-3.52% (inactive),
Cc1nc2cnc(Nc3ccccc3)nc2n(Cc2cccs2)c1=O,,7.94 µM (active)
CN(Cc1ccco1)c1ccnc(-c2cccc(C#N)c2)n1,,12.6 µM (active)
CCc1nnc(NS(=O)(=O)c2ccc(N=Cc3c(C)[nH]n(-c4ccc(C)cc4)c3=O)cc2)s1,,22.4 µM (active)
O=c1sc2ccccc2n1CCCOc1ccccc1,,17.8 µM (active)
